# HSF-1 act: HSF-1 activators, primary screen, NIH3T3-HGL cells, MG132 stress, luminescence, single point; NIH3T3-HGL HSF-1 luciferase reporter, 8 h; 100% = twice DMSO control signal; activation, % at 9 µM; hit rate 1.7% among 300,000; AID 504408, 2011;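 active = mean replicate activation of at least 50% with a set share of replicates each reaching 50%; inconclusive = only one of those two conditions met; inactive = mean below 50% and too few replicates reaching it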
# GAA850 FXN act: FXN promoter activators, primary screen, cell-based, luciferase luminescence, HEK293 lucGAA850 | HEK293 lucGAA850 FXN promoter luciferase reporter, 24 h; percent of 10 µM SAHA response | activation, % at 6 µM | hit rate 0.56% among 360,000;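 active = activation above the average of all compounds screened plus 3 SD, cutoff fixed separately per campaign, cut at about 7.5% in these data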
# AHR activator: AHR activators, primary screen, cell-based, luminescence, luciferase reporter, human; AHR-responsive luciferase reporter cells; activation, % at 5 µM; hit rate 2.5% among 320,000; in the data active = activation above about 47%
# HSF1 inh: HSF1 inhibitors in luciferase reporter cells, primary screen, cell-based, NIH3T3, luminescence; NIH3T3-HGL HSE-luciferase, MG132-induced, luminescence 8 h; stronger effect = lower value; activity change, negative = inhibition, % at 7.5 µM (by protocol); hit rate 0.77% among 300,000; AID 2098, 2009;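 active = more than half of replicate wells show activity change below -50%, luminescence cut by over half; inconclusive = some wells, but at most half, below -50%; inactive = no replicate well below -50%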;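 note: luciferase reports HSF-1 transcriptional activity via heat shock element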
# Numbers stand for hits; – = inactive; ? = inconclusive; · = no result shown. In the library only some 4.6% were active in any assay of this set; here they are far more common.
SMILES,HSF-1 act,GAA850 FXN act,AHR activator,HSF1 inh
COc1ccc(CCn2c(-c3cc([N+](=O)[O-])cc([N+](=O)[O-])c3)nc3nc4ccccc4nc32)cc1OC,–,–,–,–
Cc1[nH]c2c(C)cccc2c1CCNC(=O)c1ccc2c(c1[N+](=O)[O-])C(=O)c1ccccc1C2=O,53.2,–,–,–
COc1ccc(/C=N/Nc2ccccn2)c(OC)c1OC,–,–,–,–
O=C(CCC(=O)c1ccc(Br)cc1)Nc1cccnc1,–,–,–,-85.0
Cc1ccc(S(=O)(=O)N(C)C[C@H]2Oc3cc(C#Cc4ccccc4)ccc3S(=O)(=O)N([C@H](C)CO)C[C@@H]2C)cc1,·,–,·,·
COc1ccccc1N1CC(C)C(=O)NC1=S (configuration not stated),–,–,–,-56
CN(c1ccccc1)S(=O)(=O)c1nnc(NC(=O)COc2ccccc2F)s1,–,–,–,-72
Cc1cccc(C)c1OCc1nc2ccccc2c(=O)n1/N=C/c1ccc(OCC(=O)O)cc1,53,–,–,–
CC[C@@]1(C(=O)OC)N[C@H](CN(C)C(C)=O)[C@@H]2C(=O)N(Cc3ccccc3)C(=O)[C@@H]21,·,–,–,·
CSCC[C@H](NC(=O)[C@@H]1Cc2c([nH]c3ccccc23)C2c3ccccc3C(=O)N21)C(=O)NCC1CCCO1 (some centres not stated),–,–,–,–
COc1cc(NC(=O)c2ccno2)cc(C(=O)Nc2cccc(C(F)(F)F)c2)c1,–,–,64,–
O=C(Nc1ccc(F)cc1F)c1cc2nc3c(c(C(F)(F)F)n2n1)CCCC3,–,–,–,-55
Cc1cccc(C)c1NC(=S)N(CCN(C)C)C(C)c1cccnc1 (configuration not stated),–,–,–,–
O=C(Nc1ccccc1)C1CCOC1=O (configuration not stated),–,–,–,–
COCc1cc(C)nc2sc(C(=O)N3CCCC3)c(N)c12,–,–,75.8,–
CCOc1nc(C)ccc1-c1noc(-c2ccccc2OC)n1,–,–,50,–
CC(C)OC(=O)CSc1nnc(-c2ccc(Cl)cc2Cl)o1,75.0,–,–,–
Cc1cccc(S(=O)(=O)NCCC(=O)OC(C)C(=O)NC(=O)NC2CCCCC2)c1 (configuration not stated),53,–,–,–
C=CCn1c(C)cc(C(=O)CSc2nnc(NCc3ccccc3)s2)c1C,·,–,–,·
CC(C)c1ccc(S(=O)(=O)c2cn(Cc3ccc(F)cc3)c3cc4c(cc3c2=O)OCO4)cc1,–,·,–,–
O=C(CCc1nnc(CCCCc2ccccc2)o1)NCCC1CCCCO1 (configuration not stated),–,–,–,–
Cc1ccc(C(=O)Nc2ccc(Cl)cc2C)c(Cl)c1,67,–,–,–
COC(=O)c1ccc(N=NN2CCCCCC2)cc1,75,–,–,–
CC(Oc1ccc(F)cc1Br)c1nc2ccccc2c(=O)[nH]1 (configuration not stated),65,–,–,–
CC(C)CC(=O)/C=C/n1c(=S)oc2ccccc21,–,–,–,–
SMILES,HSF-1 act,GAA850 FXN act,AHR activator,HSF1 inh
Cc1ccc2c(c1)COc1c3ccc(C(=O)NCC4CC4)cc3nn1-2,–,–,–,–
O=C(Nc1cccc(-c2nc3ccccc3[nH]2)c1)c1ccco1,–,–,51,–
COCCNC(=O)c1c(N)n(/N=C/c2cccs2)c2nc3ccccc3nc12,–,–,50,–
CCOC(=O)c1cnc2ccc(C(=O)OC)cc2c1NCCN1CCOCC1,–,–,–,–
O=C(Nc1cccnc1)c1cnn2cccnc12,–,–,–,–
COc1cc(-c2nc(-c3ccccc3)c(-c3cccs3)[nH]2)cc(OC)c1OC,–,–,70,–
COc1ccc(/C=c2\s/c(=C\C(=O)C(C)(C)C)[nH]c2=O)cc1O,63.8,–,–,–
Cc1ccc(C(=O)Cn2nc(C(=O)O)c3ccccc3c2=O)cc1C,64.5,–,–,–
CC1CC(C)CN(C(=O)c2ccc3c(c2)N(Cc2ccccc2)CCS3)C1 (configuration not stated),64,–,–,–
COc1cc(/C=N/NC(=O)C(Cc2c[nH]c3ccccc23)NC(=O)OCC(C)C)cc([N+](=O)[O-])c1O (configuration not stated),–,–,–,–
O=C(NN=C1CCCC1)C1COc2ccccc2O1 (configuration not stated),–,–,–,–
Brc1cccc(Nc2nc(-c3cccnc3)cs2)c1,–,–,70,–
c1ccc(N2CCN(c3nc4ccccc4[nH]3)CC2)nc1,63,–,–,–
Cc1cc(C)n2nc(-c3ccccc3)cc2n1,–,–,–,–
Cc1ccc(C(=O)Cn2c(C(=O)OCCO)cc3ccccc32)cc1,–,–,·,–
c1ccc(-c2cc3ccccc3cn2)cc1,·,–,–,·
Oc1ccccc1/C=N/Nc1nn[nH]n1,–,–,–,-75
CSc1ccccc1NC(=S)NCc1ccc(Cl)cc1,64,–,–,–
O=C(Cn1c(-c2ccccc2)c[n+]2ccsc12)c1ccc([N+](=O)[O-])cc1,–,–,–,–
CCc1ccc(/C=C2\Oc3c(ccc(O)c3CN3CCN(CCO)CC3)C2=O)cc1,–,–,–,–
CCN(CC)CCCNC(=O)Cn1nc(-c2ccccc2)ccc1=O,–,–,–,–
O=C(O)c1ccccc1SC1CC(=O)N(c2ccc3c(c2)OCO3)C1=O (configuration not stated),–,–,–,–
COc1ccc(NC(=O)[C@H](C)NS(=O)(=O)c2ccc(NC(C)=O)cc2)cc1Cl,·,–,·,·
O=C(NCc1ccco1)C(=O)NCC1OCCCN1S(=O)(=O)c1ccc(Cl)cc1 (configuration not stated),–,–,–,–
CC(=O)Oc1ccccc1C1OCCN1C(C)=O (configuration not stated),–,–,–,–
SMILES,HSF-1 act,GAA850 FXN act,AHR activator,HSF1 inh
CCCCC(=O)Nc1sc(C(=O)N(CC)CC)c(C)c1C(=O)OC,–,–,–,-88
c1cncc(CNc2ncnc3ccc(-c4ccc5c(c4)OCO5)cc23)c1,·,–,53,·
Cc1ccc(SCc2nc3ccccc3[nH]2)cc1,90,–,–,–
COc1ccc(C)cc1-n1ccn(CC(=O)Nc2ccc(Br)cc2F)c(=O)c1=O,–,–,–,–
CNc1cc(-c2ccc(C(=O)OC)cc2)ncn1,·,–,·,·
Cc1ccc(C(=O)CN2C(=O)c3ccccc3S2(=O)=O)cc1,–,–,–,-75
c1coc(-c2nn3c(-c4ccco4)nnc3s2)c1,–,–,–,–
CC(C)CN1C(=O)C(=O)N(CC(=O)N2CCC(Cc3ccccc3)CC2)C1=O,–,–,–,–
COc1ccc(C2=CC(c3ccco3)n3ncnc3N2)cc1 (configuration not stated),·,–,·,·
Cc1ccc(N(CC(=O)NCCSCc2ccco2)S(=O)(=O)c2ccc(F)cc2)cc1,–,–,–,–
O=C(Nc1nccs1)c1ccc(CSc2ccccc2)o1,63,–,–,–
Cc1ccc(N2C(=O)c3ccccc3C2C(=O)c2ccc(C)c(C)c2O)cc1 (configuration not stated),–,–,–,–

# Compound activity (PubChem)
